High-throughput results (PubChem)
This is a sample that favours compounds with a hit; in the whole collection about 7.3% have one here.
Rab9 promoter act: activators of Rab9 promoter; AID 485297; Potency, µM (top dose mostly 9.22 µM), inactives show top-dose activation, negative = inhibition, actives largely listed as activators; 320,000 tested, 2.8% active; Huh7 Rab9 promoter-luciferase reporter, luminescence, 24 h; also: % of control where 0% means no effect; nearly all actives have a fitted effect of over 60% in size
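Huh7 reporter line, Rab9 promoter upstream of luciferase. Compound exposure 24 h at 37 °C in reduced-serum medium with 10% FBS. Read-out: luminescence.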
NPC1 promoter act: activators of NPC1 promoter. 320,000 tested, 2.4% active. Potency, µM (doses to about 9.22 µM), for the others: top-dose activation, actives largely listed as activators. Huh7 NPC1 promoter luciferase reporter, 24 h; also: % of control where 0% means no effect; nearly all actives have a fitted effect of over 60% in size
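Luciferase expression driven by the NPC1 promoter was measured in stably transfected Huh7 cells after a 24 h compound incubation, using a luciferase reagent and a luminescence read.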
SMN2 splice up: enhancers of SMN2 splice variant expression; HEK293 SMN2-luciferase splicing reporter, luminescence, 30-36 h; 210,000 tested, 2.8% active; Potency, µM (doses to about 46.1 µM), for the others: at the top dose activity change, positive = activation, actives largely listed as activators; also: % of control where 0% means no effect; nearly all actives have a fitted effect of over 55% in size
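HEK293 cells carry an SMN2 minigene-luciferase reporter in which exon 7 inclusion puts luciferase in frame. Cells were seeded at 2000 cells/well, attached for 10-12 hours, then exposed to compounds for 30-36 hours at 37C before ONE-Glo luminescence.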
Luc counter: Kinase-Glo luciferase inhibition (counter-screen); Q27757; Kinase-Glo luciferase, ATP luminescence, 8 min; Potency, µM (doses to about 38.3 µM), without a hit: at the highest dose activity change, negative = inhibition, most hits filed as inhibitors; 200,000 tested, 0.28% active; AID 1379; also: % is scaled to controls: 0 for no effect and ±100 for the full control effect; nearly all actives have a fitted effect of over 60% in size
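Light output from Kinase-Glo luciferase with luciferin and 10 uM ATP in 50 mM imidazole pH 7.2, KCl, MgCl2, Tween 20, BSA; compound pin-delivered, 8-min ambient incubation, then luminescence read.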
FLuc modulator: counter-screen for miR-21 project: firefly luciferase inhibitors or activators; purified FLuc, Km substrates, luminescence inhibition; Potency, µM (doses to about 57.5 µM), inactives show at the top dose activity change, negative = inhibition, actives largely listed as inhibitors; 360,000 tested, 6.9% active;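 also: plate controls were vehicle for no effect and reference inhibitor for full effect; nearly all actives have a fitted effect of over 55% in size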
Target sequence (P08659 whole entry, looked up): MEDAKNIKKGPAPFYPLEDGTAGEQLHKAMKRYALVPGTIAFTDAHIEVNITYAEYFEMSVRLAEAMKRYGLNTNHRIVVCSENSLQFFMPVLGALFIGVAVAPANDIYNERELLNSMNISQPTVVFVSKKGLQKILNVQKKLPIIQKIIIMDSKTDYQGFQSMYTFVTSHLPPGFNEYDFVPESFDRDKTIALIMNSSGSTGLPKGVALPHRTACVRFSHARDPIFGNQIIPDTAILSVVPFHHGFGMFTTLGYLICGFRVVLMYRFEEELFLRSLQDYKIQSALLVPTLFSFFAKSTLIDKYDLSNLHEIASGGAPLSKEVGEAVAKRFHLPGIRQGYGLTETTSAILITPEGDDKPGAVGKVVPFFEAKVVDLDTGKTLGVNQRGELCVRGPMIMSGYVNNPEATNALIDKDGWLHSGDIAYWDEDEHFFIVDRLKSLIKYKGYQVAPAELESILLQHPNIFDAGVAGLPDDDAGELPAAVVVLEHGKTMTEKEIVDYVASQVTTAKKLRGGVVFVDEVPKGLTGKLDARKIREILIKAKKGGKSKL
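Purified P. pyralis luciferase, 10 nM final, with Km-level 10 uM D-luciferin and 10 uM ATP in 50 mM Tris acetate pH 7.5, 10 mM Mg acetate, 0.01% Tween-20, 0.05% BSA; 6-point qHTS titration about 60 µM downward; luminescence read.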
ELG1 genotoxic: inducers of genotoxicity in HEK293T ELG1-luciferase cells; HEK293T ELG1-luciferase reporter, luminescence, 16 h; Potency, µM (series often up to 46 µM), without a hit: at the top dose activity change, positive = activation, actives largely listed as activators; 330,000 tested, 1.3% active; also: % of control where 0% means no effect; nearly all actives have a fitted effect of over 60% in size
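DMSO vehicle served as control against compound-treated ELG1-luciferase HEK293T cells; exposure lasted 16 hr at 37 °C and 5% CO2, followed by ONE-Glo luminescence detection after 30 min.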
An asterisk follows results filed as active; ? = inconclusive; / = no result shown; [ ] = another dose, or the depositor's remark. Calls follow the shape of the dose curve; as a rule, active = well fitted curve in the direction sought with a large enough effect; inconclusive = small, poorly fitted or top-dose-only effect, or another doubt; inactive = no such curve, though single readings can be large; an effect the other way counts as inactive or inconclusive. Potency is read from the fitted curve at half-maximal effect.

SMILES	Rab9 promoter act	NPC1 promoter act	SMN2 splice up	Luc counter	FLuc modulator	ELG1 genotoxic
CC1CCCCN1CCNC(=O)c1ccc(Cn2c(SCc3ccccc3)nc3cccnc32)cc1 (stereo not given)	/	/	7.7%	/	13.5µM*	/
O=C(Nc1nc2cc3c(cc2s1)OCO3)C1CCCCC1	1.26µM*	1.78µM*	/	/	4.78µM*	?
O=C(Nc1nc(-c2ccc(Cl)s2)cs1)c1ccccc1	28.9%	14.4%	-24.6%	17.8%	26.9µM*	11.4%
CN1CCCN(C(=O)c2ccccc2Cl)CC1	3.6%	-3.1%	/	/	-1.7%	-1.6%
O=C(CSc1cn(CCNC(=O)c2c(F)cccc2F)c2ccccc12)Nc1ccc(F)cc1	/	/	?	/	-0.4%	/
N#C/C(C(=O)Nc1ccc(Cl)cc1)=C(/S)Nc1ccccc1	-0.9%	0.2%	/	/	15.1µM*	-2.7%
C/C(=N\NC(=O)c1ccccc1O)C1C(=O)c2ccccc2C1=O	27.9%	?	10µM*	-3.9%	13.5µM*	8.2µM*
COc1ccc(C(=O)NCCc2c[nH]c3ccccc23)cc1	1.58µM*	2.82µM*	/	/	9.53µM*	9.2µM*
Cc1ccc(Nc2nc3ccccc3c3nncn23)cc1C	/	/	-10.4%	/	?	/
Cc1ccc(OCc2cc(C(=O)N3CC4C[C@@H]5CC3C[C@H](C4)C5)no2)cc1C	1.41µM*	3.55µM*	/	/	8.49µM*	?
Oc1ccccc1-c1nc(/C=C/c2ccccc2)nn1-c1ccccc1	8.8%	5.4%	-24.0%	0.0%	?	1.7%
COc1cccc(OC)c1C(=O)Nc1nc2cc3c(cc2s1)OCO3	8.9%	9.9%	/	/	2.3%	-2.6%
Cn1c2ccccc2c(=O)c2cc(C#CC3=CCCCC3)ccc21	?	?	/	/	6.75µM*	?
COc1ccc(OC)c(C(=O)c2c(N)c(-c3nc(-c4ccc(C)c(C)c4)cs3)c3ccccn23)c1	/	/	7.2%	/	3.7%	/
N#CC(=C1CCCC1)c1nc(-c2cc3ccccc3oc2=O)cs1	3.16µM*	?	?	-3.0%	2.13µM*	?
COC(=O)c1cccc(NC(=O)Nc2ccc(Cl)cc2Cl)c1	?	?	/	/	?	-1.8%
Cc1ccc(-c2nnc(-c3ccc4c(c3)OCO4)o2)cc1	0.708µM*	1µM*	11.2µM*	-5.0%	1.35µM*	6.51µM*
COc1cccc(-c2cc(C(=O)Nn3cnnc3)c3ccccc3n2)c1	23.3%	15.6%	-0.7%	-15.2%	0.953µM*	5.4%
CCN(CC)C(=O)Cn1c(=O)n(-c2ccc(Cl)cc2)c(=O)c2c3c(sc21)CCC3	/	/	-8.8%	/	-0.8%	/
Clc1ccccc1/C=C/c1ccnc2ccccc12	16.9%	14.5%	/	/	19µM*	4.1%
CCCOc1ccc(CNC(=O)c2ccc(C)c(-n3c(C)nc4cccnc43)c2)cc1	/	/	/	/	2.5%	/
Cc1nn2c(NCCCN(C)C)c3c(nc2c1-c1ccccc1)CCC3	-3.3%	-0.5%	-10.0%	0.9%	2.7%	10.5%
COc1ccccc1CCc1nnc(CCC(=O)N(C)Cc2cccc3cnccc23)o1	2.82µM*	3.98µM*	/	-4.7%	12µM*	4.8%
COc1ccc(CCNC(=O)CCc2c(C)nc3cc(-c4ccccc4OC)nn3c2C)c(OC)c1	/	/	-2.3%	/	-14.6%	/
O=C(/C=C/c1ccco1)Nc1ccc(F)cc1	3.98µM*	3.98µM*	/	/	13.5µM*	/
SMILES	Rab9 promoter act	NPC1 promoter act	SMN2 splice up	Luc counter	FLuc modulator	ELG1 genotoxic
COCC(=O)Nc1cc(Cl)ccc1C	0.5%	2.8%	-1.3%	-0.6%	-3.0%	0.0%
CCN(CC)c1cc(C)c2cc(NC(=O)c3ccccc3Cl)ccc2n1	/	/	-11.3%	/	-19.6%	/
S=c1[nH]nc(-c2ccncc2)n1/N=C/c1cn(-c2ccccc2)nc1-c1ccccc1	?	21.3%	/	/	2.69µM*	16.7%
Fc1ccc(-c2csc(Nc3ccccn3)n2)c(F)c1	2.82µM*	1.58µM*	/	/	0.601µM*	?
Cc1cc(N/C=C\c2nnnn2-c2ccccc2)no1	1.9%	10.6%	29.6%	-1.7%	?	12.5%
C[C@@]12C[C@H](O)C3[C@H](CCC4=CC(=O)CC[C@]43C)[C@H]1CC[C@@H]2c1csc(-c2ccccc2)n1 (stereo not given in full)	/	/	-8.1%[9.22 µM]	-4.2%[7.66 µM]	/	/
O=C(O)CCC(=O)Nc1cccc(C(=O)Nc2cccc(Cl)c2)c1	-1.2%	-4.1%	-6.1%	-3.0%	?	-0.2%
CC(=O)Nc1ccc(SCC(=O)c2cc(C)n(CC(F)(F)F)c2C)cc1	2.82µM*	3.16µM*	-4.6%	-3.3%	-17.5%	?
CCOCCCNC(=O)c1cnc2sc(N3CCCCCC3)nn2c1=O	/	/	/	/	-0.2%	/
O=C(O)c1ccccc1NC(=O)C1CCCO1 (stereo not given)	/	/	-0.7%	0.4%	-2.0%	/
CC(C)(C)Nc1oc(-c2ccccc2)nc1-c1ccccc1F	/	/	2.5%	0.5%	/	/
C/C(=N\Nc1nc2ccccc2s1)c1cccs1	3.55µM*	?	/	-16.7%	0.675µM*	?
Clc1ccc(CN2CCSCC2)cc1Cl	7.3%	-2.7%	/	/	-1.7%	0.5%
O=C(Nc1ccc(/C=C/c2nc3ccccc3o2)cc1)c1c(F)cccc1F	2µM*	3.16µM*	8.91µM*	-0.1%	2.13µM*	1.46µM*
O=C(Nc1nnc(CC2=CCCCC2)s1)c1cccs1	?	?	14.1µM*	-0.4%	?	14.6µM*
Cc1cc2nc(C3CCCN(C(=S)Nc4ccccc4)C3)[nH]c2cc1C (stereo not given)	-3.2%	-0.7%	2.2%	-2.8%	?	3.9%
COc1ccc(-c2cccc(C(=O)Nc3ccc(OC)c(OC)c3)c2)cc1	-0.5%	-8.8%	-23.1%	0.5%	10.7µM*	0.2%
COC(=O)c1scc(-c2ccc(C)cc2)c1S(=O)(=O)N1CCN(c2cccc(OC)c2)CC1	/	/	/	/	5.3%	/
Cc1c(C(=O)NCc2ccc3c(c2)OCO3)oc2ccc(Br)cc12	0.9%	0.5%	-10.5%	-3.8%	-16.2%	7.6%
COc1cccc(-n2c(=O)c3c(C)c(C)sc3n(Cc3ccccc3C#N)c2=O)c1	/	/	4.1%	/	2.4%	/
COc1ccc(-c2cc(C(=O)O)c(C)o2)cc1OC	0.316µM*	?	0.631µM*	-26.2%	1.69µM*	?
CCCCCCOC(=O)c1ccc(OC(=O)c2cccnc2)cc1	2.9%	1.4%	13.5%	-3.8%	?	18.4µM*
CC(C)(C)c1csc(NC(=O)C2=COCCO2)n1	2.51µM*	3.16µM*	/	/	9.53µM*	?
O=C1c2ccccc2C2=Nc3ccccc3SC(c3cccc(F)c3)C12 (stereo not given)	-3.9%	-5.8%	-28.9%	-1.4%	5.8%	-8.4%
CCCCc1nn2c(=O)cc(COC(=O)c3ccco3)nc2s1	/	/	/	/	-15.5%	/
